Screen size: about 63,000 compounds; about 1,100 (1.7%) were called active. This is one part of a sample in which actives are shown more often than they occur. Results with a measured potency or affinity are listed apart. Values without a mark were called inactive. No stated cut-off is given here; in the data, active means cytotoxicity above about 50%; inactive means the rest.
test: cytotoxicity in HPDE-C7 cells, cell-based, fluorescence, HTS (AID 430); settings: HPDE-C7 pancreatic duct cells viability, at 10 µM, hits give high values;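 further: cells exposed to compound for 48 hours before viability readout; 0% = vehicle and 100% = reference cytotoxic drug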

SMILES	cytotoxicity
CCOC(=O)CSC1=C(C#N)C(c2ccco2)C(C(=O)OCc2ccccc2)=C(C)N1 (stereo not given)	58.8% (active)
COc1cccc(C(=O)N2CCN(c3ncccn3)CC2)c1	1.5%
Cc1cc(C)nc(-n2nc(C)cc2NC(=O)CN2CCC(C)CC2)n1	0.1%
COc1ccc(CCNc2nc(-c3sc(N)nc3C)cs2)cc1OC	16%
Cn1nc(-c2ccc(Cl)cc2)c2cc(C(=O)N3CCN(c4ccccn4)CC3)sc21	-0.6%
O=C(Nc1cccc2cccnc12)c1ccc(Br)o1	5.6%
CCOc1ccc(OCC)c(S(=O)(=O)N2CCCCC2C)c1 (stereo not given)	-8.3%
CCCOC(=O)CSC1=C(C#N)C(c2ccc3c(c2)OCO3)CC(=O)N1 (stereo not given)	65.3% (active)
Cc1onc(-c2ccccc2)c1C(=O)Nc1cc(C(F)(F)F)ccc1N1CCOCC1	69.1% (active)
Nn1c(SCC(=O)NCc2ccccc2)nnc1C1CC1	6.6%
Cc1nc(N2CCN(C(=O)c3ccco3)CC2)c2c3c(sc2n1)CCC3	8.5%
Cc1nc(CNS(=O)(=O)c2ccc3c(c2)CCCC3)cs1	-11.4%
Cc1ccccc1-n1c(N)cc(=O)[nH]c1=S	-2.2%
CCC(C)NC(=O)c1c(N)n(/N=C/c2cccnc2)c2nc3ccccc3nc12 (stereo not given)	41.4%
CCOc1ccc(C(=O)N2CCN(c3ccccc3)CC2)cc1OCC	-51.5%
COC(=O)CN1CCN(C(=O)c2ccc(F)cc2)c2ccccc2C1	-14.6%
Oc1ccc2oc3c(c2c1/C=N/n1cnnc1)CCCC3	-15.1%
O=C(c1cc(-c2cccs2)on1)N1CCOCC1	-1.4%
CCCCNS(=O)(=O)c1ccc2nc(SCC(=O)Nc3sccc3C#N)[nH]c2c1	88.6% (active)
O=C(Nc1ccccc1C(=O)N1CCCC1)C1CCN(c2ncccn2)CC1	-9.4%
CNc1oc(Cc2cccc3ccccc23)nc1C#N	3.8%
CCN(c1cccc(C)c1)S(=O)(=O)c1ccc2c(c1)CCN2C(C)=O	46.6%
CCOC(=O)c1c(NC(=O)CN2CCOCC2)sc2c1CCCC2=O	3.3%
COc1cc(NC(=O)c2cnn3c(C)cc(C)nc23)c(OC)cc1Cl	12.9%
Cn1c(NCC2CCCO2)nc2c1c(=O)n(Cc1ccccc1)c(=O)n2C (stereo not given)	4.9%

Source: PubChem BioAssay AID430 (Sanford-Burnham Center for Chemical Genomics, 2006)
